Many of the other results were omitted from the sample, so hits are more common in it than they were.
TTR transcr act: TTR transcription activation, primary screen | AID 1117267 | 92,000 tested, 1.3% active | activation, % at 16.7 µM | SH-SY5Y TTR promoter Gaussia luciferase, luminescence; 100% = recombinant luciferase protein wells;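 active means activation above the mean of all tested compounds plus 3 SD, cut at about 9.5% in these data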;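 further: cells exposed to compounds for one day before reading; 0% = median of all test compound wells on the plate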
TTR inh HuH7: counter-screen for TTR activators: TTR transcription inhibitors in HuH7 cells; shares compounds with TTR transcr act; HuH7 TTR promoter-Gaussia luciferase reporter, luminescence; inhibition, % at 16.7 µM; 1,100 tested, 4% active; AID 1117279;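 active means average inhibition above the solvent-only control wells' mean plus 3 SD, cut at about 15% in these data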;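 further: 0% = cells with DMSO only and 100% = cells with inhibitor control FD; inhibitors lower well luminescence so higher value means more inhibition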
TTR act confirm: human TTR transcription activation, confirmation; 1,100 tested, under 10 active; activation, % at 16.7 µM; SHSY5Y TTR promoter Gaussia luciferase, luminescence; 100% = purified Lucia enzyme wells, no cells; shares compounds with TTR transcr act; AID 1117280;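 active means mean activation above a set limit taken from the earlier primary screen, cut at about 11% in these data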;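 further: 0% = DMSO-treated cells and 100% = recombinant Lucia luciferase without cells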
Active calls of the source: *.

CCCSc1ncnc2[nH]ncc12 was read as TTR transcr act 13*, TTR inh HuH7 -4 and TTR act confirm 0.
Screening COC(=O)[C@H]1C[C@@H]1[C@H](NC(=O)c1cc(C)on1)c1ccccc1 returned TTR transcr act 4.
`O=C(O)CCNS(=O)(=O)c1ccccc1` gave TTR transcr act 0.
For C=CCN(C(=O)[C@@H](C)[C@@H](O)c1ccc2ccccc2c1)c1ccccc1 the results were TTR transcr act -1.
`O=c1ccc(=O)n(-c2ccccc2)[nH]1` gave TTR transcr act 1.
`O=C(c1ccccc1Cl)N1CCSCC1` gave TTR transcr act 0.
CCCC1CCC2(CC1)CCC2OC(=S)Nc1ccc(Cl)cc1 (stereo not drawn) was read as TTR transcr act 0.
Screening O=S1(=O)CCN(C2CCCCCCC2)CC1 returned TTR transcr act 2.
Cc1nc(-c2ccc(C#N)cc2)cs1 was read as TTR transcr act 1.
`CNC[C@H]1OCc2cnnn2CCCC(=O)N([C@@H](C)CO)C[C@@H]1C` gave TTR transcr act 1.
COc1cccc(NC(=O)Nc2c(-c3ccc(F)cc3)nc3ncccn23)c1 was read as TTR transcr act 1.
COC(=O)[C@]12CCCCC=C1N(Cc1ccc(OC)cc1)C(=O)[C@@H]2CC(=O)N1CCN(C(=O)C2CC2)CC1 was read as TTR transcr act 1.
`CCCCn1c(=O)n(Cc2cccc(F)c2)c(=O)c2c1ncn2Cc1ccco1` gave TTR transcr act 19*, TTR inh HuH7 -5 and TTR act confirm 0.
Cc1cn(CC(=O)c2ccccc2)c2ccccc12 was read as TTR transcr act 0.
`O=C(Nc1ccc(Cl)cc1)NN1CCCCCC1` gave TTR transcr act 17*, TTR inh HuH7 2 and TTR act confirm 0.
Cn1cnc([N+](=O)[O-])c1Sc1ncnc2nc[nH]c12 was read as TTR transcr act 2.
For CCC(C)N(C(=O)CSc1nnc(C)n1C)C1CCS(=O)(=O)C1 (stereo not drawn) the results were TTR transcr act -1.
For COC(=O)c1cnn(-c2ccccc2)c1/C=N/NC(=S)Nc1ccccc1 the results were TTR transcr act 11*, TTR inh HuH7 -5 and TTR act confirm -1.
For O=C(CSc1nnc(-c2ccco2)o1)c1ccc([N+](=O)[O-])cc1 the results were TTR transcr act 0.
For Nc1ccccc1C(=O)N1O[C@@H]2C=C[C@H]1C2 the results were TTR transcr act 0.
`COCCSc1ccccc1C(=O)N1CCN(c2ccccc2)CC1` gave TTR transcr act 0.
Cc1ccc(Nc2cc(=O)[nH]c(=O)[nH]2)cc1Cl was read as TTR transcr act 9.7*, TTR inh HuH7 -3 and TTR act confirm -1.
For C[C@H](O)[C@@H]1C(=O)N2CCc3ccc(-c4ccccc4)cc3[C@@H]2C[C@@H]1N(C)C(=O)Nc1cc(Cl)cc(Cl)c1 the results were TTR transcr act 1.
Screening CC(C)NC(=O)N1Cc2cc(C(=O)NC3CCC3)nc(-c3cccc(-c4cncnc4)c3)c2[C@H]1CCO returned TTR transcr act -1.
Cn1nc(C(=O)NC2CCC(O)CC2)c2ccccc2c1=O (stereo not drawn) was read as TTR transcr act 0.
CCOC(=O)NNC1CC(=O)N(c2ccccc2)C1=O (stereo not drawn) was read as TTR transcr act 2.
Screening COc1ccc(CC(=O)c2ccc(OC)c(OC)c2)cc1 returned TTR transcr act 1.
For COc1ccc(C(F)(F)F)cc1NC(=O)C(OC(=O)CNC(=O)c1ccccc1)c1ccccc1 (stereo not drawn) the results were TTR transcr act 1.
CCNC(=O)Cc1ccc(Br)cc1 was read as TTR transcr act 3.
For O=C1CCC[C@H]2Cc3nc4cc5c(cc4cc3C[C@]23CCCN13)OCO5 the results were TTR transcr act 3.
`CCSc1ccc([C@@H]2[C@H]3C(=O)N(C)C(=O)[C@H]3[C@]3(C(=O)OC)CCCCN23)cc1` gave TTR transcr act -1.
For O=C(CCc1ccccc1)N1CCCC1 the results were TTR transcr act 11*, TTR inh HuH7 -5 and TTR act confirm 0.
Screening C[C@@H]1CN([C@@H](C)CO)C(=O)c2cc(-c3ccncc3)cnc2O[C@H]1CN(C)C(=O)c1cccc(F)c1 returned TTR transcr act 0.
`C[C@@H]1CN([C@H](C)CO)C(=O)c2cc(Br)cnc2O[C@H]1CN(C)C(=O)Cc1ccccc1` gave TTR transcr act 0.
